Experimental findings from PubChem BioAssay (NCI) are described below.

Some test systems named below: NCI-H23 lung; NCI-H226 lung; NCI-H322M lung; HOP-62 NSCLC; NCI-H522 lung; A549/ATCC NSCLC; 786-0 renal; COLO 205 colon; DU-145 prostate; K-562 leukemia; MALME-3M melanoma; MDA-MB-231 breast; SF-268 CNS; SF-295 CNS; SF-539 CNS; UACC-257 melanoma; M14 melanoma; HOP-92 NSCLC; NCI-H460 lung; RXF 393 renal.
Assay in all cases: NCI-60 one-dose screen, 48 h (100 = growth as untreated, 0 = no growth, -100 = all killed)
Holding throughout (settings): 10 µM unless noted

This is part of a sample that, as a whole, favours compounds with a hit. Of some 83,000 tested, about 20% had one in any assay.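 How to read the values: 0–100, growth inhibition (40 = 60% inhibited); 0, no net growth; -100 to 0, cell death (-40 = 40% of starting cells died; -100 = all dead).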 Values without a mark were called inactive. Activity calls are given as the source filed them. Rule for the calls: active = growth percent below 10; inactive = the rest.

Take `CN1C(=O)N(C)[C@H]2NC(NN)=N[C@H]21`: the growth was 103% with NCI-H23 lung; 93.3% in the test with NCI-H226 lung; 91.2% with NCI-H322M lung; 98.8% with HOP-62 NSCLC; 102% in the test on NCI-H522 lung; 97.9% in the test on A549/ATCC NSCLC. In addition, the growth in the test with 786-0 renal is 99.8%; in the test with COLO 205 colon, 104%; with DU-145 prostate, 114%; in the test on K-562 leukemia it was 98.9%; in the test on MALME-3M melanoma, 94.3%; in the test with MDA-MB-231 breast, 102%. The growth is 94% in the test on SF-268 CNS; 101% with SF-295 CNS; 102% in the test with SF-539 CNS; 97.1% in the test with UACC-257 melanoma; 100% in the test with M14 melanoma.
For the molecule `Cc1ccc(/C=C/C(=O)c2ccc(N)cc2)c(C)c1`, the growth with NCI-H23 lung is 10.4%; in the test with NCI-H226 lung, 109%; in the test with NCI-H322M lung, 93%; in the test on HOP-62 NSCLC it was 104%; in the test with HOP-92 NSCLC, 88.2%; in the test on NCI-H522 lung it was -76.5% (active). Also, the growth in the test on A549/ATCC NSCLC was 99.2%; in the test with 786-0 renal, -63.5% (active); in the test on COLO 205 colon it was 60.3%; with DU-145 prostate, 78.3%; with MALME-3M melanoma, -75.6% (active); in the test with MDA-MB-231 breast it was 56.8%. The growth with SF-268 CNS was 36.6%; in the test on SF-295 CNS, 95.5%; in the test with SF-539 CNS it was 91%; with UACC-257 melanoma it was 108%; in the test on M14 melanoma it was 50.6%.
For the molecule `COc1ccc(-c2ncc(-c3ccccc3)[nH]2)cc1OC`, the growth in the test on NCI-H23 lung was 101%; with NCI-H226 lung, 100%; in the test on NCI-H322M lung, 218%; in the test on HOP-62 NSCLC it was 112%; with HOP-92 NSCLC, 93%; in the test with NCI-H522 lung, 108%. Moreover, the growth in the test with A549/ATCC NSCLC was 110%; with 786-0 renal it was -10.5% (active); in the test with COLO 205 colon, 145%; in the test with DU-145 prostate it was 131%; in the test with K-562 leukemia, 93.9%; with MALME-3M melanoma, 260%. Moreover, the growth with MDA-MB-231 breast is 107%; in the test on SF-268 CNS, 103%; in the test with SF-295 CNS, 88.6%; in the test on SF-539 CNS it was 100%; in the test with UACC-257 melanoma, 10.5%; in the test on M14 melanoma, 119%.
As to `C[C@]12C[C@H]1CC[C@]1(C)[C@@H]2CC[C@@]23C[C@H](CC[C@H]21)[C@@](O)(CO)C3`, the growth in the test on NCI-H23 lung is 98.5%; with NCI-H226 lung it was 96.8%; in the test with NCI-H322M lung, 94.2%; in the test with HOP-62 NSCLC, 109%; with HOP-92 NSCLC, 92.9%; in the test on NCI-H522 lung, 87%. The growth is -80.1% (active) with 786-0 renal; 109% in the test on COLO 205 colon; 104% in the test with DU-145 prostate; 66.7% in the test with K-562 leukemia; 98.7% in the test with MALME-3M melanoma; 93.1% with MDA-MB-231 breast. In addition, the growth with SF-268 CNS is 103%; in the test with SF-295 CNS it was 113%; in the test with SF-539 CNS it was 93%; with UACC-257 melanoma, 100%; in the test with M14 melanoma, -47.9% (active).
For `Fc1ccc(C2CC(c3cccc(Nc4ccncc4)c3)=NN2c2ccccc2)cc1` (configuration not stated), the growth is 86.3% in the test on NCI-H23 lung; 95.5% in the test with NCI-H226 lung; 70.6% in the test with NCI-H322M lung; 49.5% with HOP-62 NSCLC; 37.1% with HOP-92 NSCLC; 75.8% in the test on NCI-H522 lung. Further, the growth with A549/ATCC NSCLC was 43.1%; in the test on 786-0 renal, 81.7%; with COLO 205 colon it was -64.8% (active); in the test on DU-145 prostate, 44.1%; with K-562 leukemia, 0.671% (active); in the test on MALME-3M melanoma, -5.72% (active). Also, the growth in the test with MDA-MB-231 breast is 64.3%; with SF-268 CNS, 73.1%; with SF-295 CNS it was 73.4%; with SF-539 CNS it was 69.7%; in the test on UACC-257 melanoma, 37.8%; in the test with M14 melanoma it was 98.8%.
As to `CN1CCN(Cc2ccc(NC(=O)c3cncc(C#Cc4cnccc4C(F)(F)F)c3)cc2C(F)(F)F)CC1`, the growth in the test on NCI-H23 lung was 67.9%; in the test with NCI-H226 lung it was 47.8%; with NCI-H322M lung, 107%; with HOP-62 NSCLC, 80.5%; in the test with HOP-92 NSCLC it was 55.6%; with NCI-H522 lung, 79.4%. In addition, the growth in the test with A549/ATCC NSCLC was 94%; in the test on 786-0 renal it was 89.7%; with COLO 205 colon, 44.4%; in the test on DU-145 prostate, 105%; in the test with K-562 leukemia, 8.53% (active); in the test with MALME-3M melanoma, 15.3%. Also, the growth was 55.6% in the test with MDA-MB-231 breast; 92.1% in the test on SF-268 CNS; 88.6% in the test on SF-295 CNS; 28.8% in the test with SF-539 CNS; 80.4% with UACC-257 melanoma; 35.2% in the test on M14 melanoma.
For the molecule `CC(=O)O[C@]1(C(C)=O)CC[C@H]2[C@@H]3C=C(Cl)C4=CC(=O)CC[C@]4(C)[C@H]3CC[C@@]21C`, the growth was 114% in the test on NCI-H23 lung; 94.4% in the test on NCI-H226 lung; 106% in the test on HOP-62 NSCLC; 105% with NCI-H460 lung; 96.7% in the test with HOP-92 NSCLC; 72.2% in the test with NCI-H522 lung. Besides, the growth was 91.5% in the test with A549/ATCC NSCLC; 99.4% with 786-0 renal; 133% with COLO 205 colon; 122% in the test on DU-145 prostate; 96.7% in the test on K-562 leukemia; 125% in the test with MALME-3M melanoma. The growth with MDA-MB-231 breast is 88.1%; in the test on RXF 393 renal, 109%; with SF-268 CNS, 111%; in the test on SF-295 CNS it was 113%; in the test on SF-539 CNS, 102%; in the test on UACC-257 melanoma, 97.2%. In addition, in the test with M14 melanoma, the growth is 103%.
Regarding `N/C(=N\N=C\c1cc2ccccc2[nH]1)N/N=C/c1cc2ccccc2[nH]1`, the growth in the test on NCI-H23 lung was 96.3%; with NCI-H226 lung, 93.7%; in the test on HOP-62 NSCLC it was 95.7%; with NCI-H460 lung, 95.7%; in the test on HOP-92 NSCLC, 76.6%; with NCI-H522 lung, 98%. The growth is 101% with A549/ATCC NSCLC; 98.7% in the test on 786-0 renal; 102% with COLO 205 colon; 112% in the test on DU-145 prostate; 61.6% in the test with K-562 leukemia; 87.9% in the test on MALME-3M melanoma. The growth in the test with MDA-MB-231 breast is 99.9%; in the test on SF-268 CNS, 103%; in the test with SF-295 CNS, 111%; in the test with SF-539 CNS, 104%; in the test on UACC-257 melanoma, 107%; in the test with M14 melanoma, 99.4%.
